Screens (PubChem BioAssay)
Most compounds without a hit are left out; they make up all but 3.3% or so of the library.
USP1 inh – inhibitors of human USP1/UAF1 deubiquitinase | O94782 | recombinant USP1/UAF1, Ub-Rhodamine cleavage fluorescence | Potency, µM (top dose mostly 57.1 µM), for the others: top-dose activity change, negative = inhibition, hits mostly inhibitors | 390,000 compounds, 0.23% hits | AID 743255; further: potency means the concentration at half of the fitted maximal effect; nearly all actives have a fitted effect of over 60% in size
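USP1/UAF1 complex (1 nM) preincubated 15 min at room temperature with compound, then Ub-Rho substrate (150 nM final) added. Kinetic fluorescence at 480/540 nm over 6 reads at 60 s intervals; 50 mM HEPES pH 7.8, 0.5 mM EDTA, 0.1 mg/ml BSA, 1 mM TCEP, 0.01% Tween-20.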
PLK1 PBD block – blocks phosphopeptide binding to human PLK1 polo-box domain; Potency, µM, without a hit: max response, negative = inhibition, most hits filed as inhibitors; 360,000 compounds, 2.8% hits; Plk1 PBD binding of FITC phosphopeptide, fluorescence polarization; P53350; further: potency means the concentration at half of the fitted maximal effect; series mostly up to about 57 µM; nearly all actives have a fitted effect of over 65% in size
Target sequence (P53350 whole entry, looked up, the tested form may be a part): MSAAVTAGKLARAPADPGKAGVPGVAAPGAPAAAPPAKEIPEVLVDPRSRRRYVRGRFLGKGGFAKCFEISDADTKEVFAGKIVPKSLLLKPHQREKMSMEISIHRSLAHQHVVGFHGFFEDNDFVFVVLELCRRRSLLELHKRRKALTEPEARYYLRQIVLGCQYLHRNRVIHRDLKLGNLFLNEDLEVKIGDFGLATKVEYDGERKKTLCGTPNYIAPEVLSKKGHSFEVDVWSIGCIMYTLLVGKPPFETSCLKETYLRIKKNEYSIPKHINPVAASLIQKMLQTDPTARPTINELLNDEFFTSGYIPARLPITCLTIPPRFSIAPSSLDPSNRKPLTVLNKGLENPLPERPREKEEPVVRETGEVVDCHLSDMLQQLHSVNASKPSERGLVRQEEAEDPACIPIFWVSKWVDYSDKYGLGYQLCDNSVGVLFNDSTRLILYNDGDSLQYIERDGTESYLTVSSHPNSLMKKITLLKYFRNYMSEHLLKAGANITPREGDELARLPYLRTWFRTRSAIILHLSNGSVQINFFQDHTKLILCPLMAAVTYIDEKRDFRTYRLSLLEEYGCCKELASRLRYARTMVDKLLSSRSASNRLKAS
WRN helicase inh – blocks human WRN helicase; Q14191; WRN helicase unwinding, fluorescent forked duplex, kinetic; Potency, µM (titrated, usually from 114 µM), inactives show at the highest dose activity change, negative = inhibition, usual class: inhibitors; 360,000 compounds, 0.46% hits; AID 651768; further: potency means the concentration at half of the fitted maximal effect; nearly all actives have a fitted effect of over 55% in size
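Fluorescence dequenching readout, ex 525 nm/em 598 nm, kinetic mode: forked duplex DNA (100 nM final) with adjacent fluorophore and quencher unwound by WRN (20 nM final) with 2 mM ATP. Compound preincubation 15 min, room temperature.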
PI5P4Ka inh – blocks human PI5P4K alpha kinase activity; PI5P4Kalpha enzyme, ADP-Glo luminescence, 60 min; stronger effect = lower value; max response, %; 330,000 compounds, 1.2% hits; active means max response of -50% or lower; inconclusive means between -30% and -50%; inactive means -30% or higher; further: value at the top dose of about 77 µM
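Controls without substrate or without enzyme flank wells where PI5P4Kalpha converts substrate using 5 microM ATP (final). Incubation lasts 60 minutes at room temperature; ADP formed is read by ADP-Glo luminescence.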
USP2a inh – blocks human ubiquitin-specific protease USP2a; 330,000 compounds, 0.01% hits; O75604; USP2 core, Ub-CHOP2 coupled fluorogenic reporter, 485/531; Potency, µM (doses to about 38.3 µM), for the others: at the highest dose activity change, negative = inhibition, most hits filed as inhibitors;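 further: potency means the concentration at half of the fitted maximal effect; plate controls were DMSO wells for no effect and full inhibition by NEM control for full effect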
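USP2 core (10nM final) preincubated 30min RT with compound in 20mM Tris-HCl pH 8.0, 2mM CaCl2, 2mM beta-mercaptoethanol, 0.05% CHAPS; 25nM Ub-CHOP2 plus 25nM reporter substrate added, fluorescence (Ex485/Em531) read after 60min.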
Starred values were filed as active, the others as inactive; ? = inconclusive; nt = not tested or not shown; [ ] = another dose, or the depositor's remark. Unless noted, the call rests on the fitted dose curve; in most records, active means well fitted curve in the direction sought with a large enough effect; inconclusive means small, poorly fitted or top-dose-only effect, or another doubt; inactive means no such curve, though single readings can be large; an effect the other way counts as inactive or inconclusive. Unless noted, on the % scale 0 is the no-effect control and ±100 the full control effect.

SMILES	USP1 inh	PLK1 PBD block	WRN helicase inh	PI5P4Ka inh	USP2a inh
S=c1[nH]nc(NCCCN2CCOCC2)s1	-6%	12µM*	-6%	-69*	5%
O=S(=O)(NCC(c1ccco1)S(=O)(=O)c1cccs1)c1ccc(Cl)cc1 (stereo not given)	-8%	nt	nt	nt	nt
CC(=O)N1CCc2cc(Br)cc(S(=O)(=O)N3CCC(C)CC3)c21	-2%	nt	nt	nt	nt
CCS(=O)(=O)c1ncc(N(Cc2cccc(F)c2)Cc2ccco2)c(C(=O)Nc2ccccc2Cl)n1	-3%	nt	nt	nt	nt
O=S(=O)(Nc1c(S(=O)(=O)c2ccccc2)c2nc3ccccc3nc2n1C1CCCCC1)c1ccccc1	3.2µM*	4.2µM*	-33%	-2	2%
CCOc1ccc(N2C(=O)CC(N3CCc4ccccc43)C2=O)cc1 (stereo not given)	-17%	-3%	-1%	nt	0%
O=C(c1ccco1)N1CCN(C(=O)c2ccc(-c3ccc(Cl)cc3)o2)CC1	-21%	-3%	3%	-24	-2%
Cc1nc2ccc(-c3nc4ccc(N)cc4[nH]3)cc2[nH]1	-9%	-8%	?	-27	-2%
CC(=O)Nc1cccc(/C(C)=N/Nc2ccc(S(=O)(=O)Nc3ccccc3C(=O)O)cc2[N+](=O)[O-])c1	?	24µM*	?	-72*	nt
O=C1NC(=O)/C(=C\c2ccc(Br)o2)S1	-1%	-22%	-34%	?	-4%
CCn1c(C(=O)Nc2cc(C)cc(C)c2)cc2sc(Cl)cc21	-1%	nt	nt	nt	nt
CCOc1cc(/C=C2/C(=O)ON=C2C)cc(Br)c1O	-21%	5%	-7%	-67*	2%
Cc1ccc(NC(=O)C(C)N=C2NS(=O)(=O)c3ccccc32)cc1 (stereo not given)	-4%	-12%	-3%	3	-3%
S=c1nc(-c2cc(Cl)cc(Cl)c2)[nH][nH]1	-1%	24µM*	?	?	2%
O=C(c1ccccc1)n1nc(-c2ccc(Cl)cc2)nc1NCc1ccco1	-28%	nt	nt	nt	nt
CCOC(=O)C1CCN(S(=O)(=O)c2ccc3c(c2)N(C(C)=O)CC(C)S3)CC1 (stereo not given)	-26%	19µM*	2%	-23	-1%
COc1cccc(OC)c1C(=O)NCC12CC3CC(C1)CC(CNC(=O)c1c(OC)cccc1OC)(C3)C2	-16%	3%	9%	1	3%
COC(=O)n1c(SC)nc2ccccc21	-5%	27µM*	-7%	2	-1%
CCOC(=O)c1sc(NC(=O)c2cc(-c3ccccc3)nc3ccccc23)c(C#N)c1C	-21%	3µM*	-33%	-18	1%
COc1cc(/C=N/NC(=O)c2cccc3ccccc23)cc(OC)c1OC	-22%	30µM*	8%	0	-3%
Cc1sc2nc(CSCC(=O)Nc3ccc(N4CCOCC4)cc3)[nH]c(=O)c2c1C	-12%	30µM*	0%	-19	2%
O=C(N/N=C/C(Cl)=C/c1ccc([N+](=O)[O-])cc1)C(=O)Nc1ccc(C(=O)O)cc1	-17%	30µM*	-5%[11.6 µM]	-27	-3%
COC(=O)c1sc(NC(=S)NNC(=O)c2c(Br)c(C)nn2C)c(C(=O)OC)c1C	-18%	27µM*	-18%	?	-5%
Clc1ccccc1-c1nnc2sc(-c3ccncc3)nn12	-17%	27µM*	-2%	-1	1%
Cc1c(Cl)cccc1NC(=O)C(=O)NCCc1csc(-c2cccc(F)c2)n1	-21%	nt	nt	nt	nt
SMILES	USP1 inh	PLK1 PBD block	WRN helicase inh	PI5P4Ka inh	USP2a inh
CCN1CCN(C2=CC3=CC(=C(C#N)C#N)CCC3CC2)CC1 (stereo not given)	28µM*	-79%	25µM*	-1	?
Cc1oc2c(c1C(=O)Nc1ccc(Cl)cc1F)C1=NCCN1C=N2	-15%	nt	nt	nt	nt
COc1ccc(OC(C)C(=O)Nc2ccc(F)cc2F)cc1 (stereo not given)	-1%	21µM*	0%[57.1 µM]	8	1%
O=C(NCC(c1cccnc1)N1CCc2ccccc2C1)C(=O)Nc1cccc(Cl)c1 (stereo not given)	-23%	nt	nt	nt	nt
OCC1OC(n2cnc3c(=S)nc[nH]c32)CC1O (stereo not given)	-8%	3%	-8%	1	nt
COC(=O)c1ccccc1NC(=O)c1ccc2c(c1)CCN2S(=O)(=O)c1ccc(Cl)cc1	-15%	nt	nt	nt	nt
O=C(CSc1ccc(-c2cccs2)nn1)Nc1cccc(F)c1	-10%	nt	nt	nt	nt
Cc1ccc(C)c(S(=O)(=O)/N=C2\C=C(NS(=O)(=O)c3ccccc3)C(=O)c3ccccc32)c1	16µM*	27µM*	-16%[11.6 µM]	-18	4%
COCCCn1c(SCC(=O)NC(C)C)nnc1-c1ccccc1	-2%	7.5µM*	21%	-18	0%
COc1ccc(Nc2oc(-c3ccc(COc4ccccc4C)o3)nc2C#N)cc1	-19%	nt	nt	nt	nt
CSc1ccc(CN2CCC(n3nccc3NC(=O)c3ccccc3C)CC2)cc1	-16%	30µM*	5%	1	3%
CCOC(=O)c1ccc(N2C(=O)C3CCCN3C2=S)cc1 (stereo not given)	-24%	12µM*	-2%	-1	0%
CCOc1ccc(NC(=O)c2cccc(N3CCCS3(=O)=O)c2)cc1	-15%	nt	nt	nt	nt
Cc1cc(SCC(=O)c2cccc([N+](=O)[O-])c2)nc(=O)[nH]1	-26%	21µM*	-13%[11.6 µM]	-58*	1%
COC1=C/C(=C/c2c(N)n3nc(CC(=O)N4CCCC4)sc3nc2=O)C=CC1=O	-17%	11%	-4%	-56*	8%
CCCC(c1nnnn1CCOC)N1CCN(c2nc3ccccc3s2)CC1 (stereo not given)	10%	5.3µM*	-4%	?	0%
CCN(CC)c1ccc(/C=C2\NC(=O)NC2=O)cc1	-15%	-3%	6%	3	4%
Cc1ccc(-n2nnnc2CNC(=O)c2ccccc2)cc1C	-22%	nt	nt	nt	nt
O=C1c2ccccc2C(=O)N1CCSc1nncs1	-11%	-3%	0%	nt	-1%
O=S(=O)(c1ccccc1)N1N=C(c2cccs2)CC1c1ccc(F)cc1 (stereo not given)	-31%	21µM*	-1%	6	-16%
Cc1c(C(=O)Nc2cccc(Cl)c2)sc2nc3n(c(=O)c12)N=C(c1cccc(Br)c1)CS3	-2%	nt	nt	nt	nt
CCN1C(=O)c2cccc3cccc1c23	-22%	21µM*	-4%[57.1 µM]	nt	0%
CN1CCN(C(=O)CCN2C(=O)/C(=C\c3ccc(Cl)cc3Cl)SC2=S)CC1	-16%	42µM*	-7%	4	-7%
CCCCn1c(SCC(=O)OCC)nc2c1c(=O)[nH]c(=O)n2C	-15%	27µM*	-4%	-4	0%
O=C(O)CN1C(=O)/C(=C\c2cc([N+](=O)[O-])ccc2OCc2ccccc2Cl)SC1=S	?	27µM*	45µM*	-72*	?
Cc1nnc(C)n1/N=C/c1ccc(-c2ccccc2Cl)o1	-17%	?	11%	2	7%
